# Measurements published in ChEMBL document CHEMBL1961873, “Compounds: GSK PKIS; Assays: Nanosyn kinase panel” (2012).
# Tests used:
# [1] = target: Sphingosine kinase 1 (Homo sapiens) (UniProt Q9NYA1); details: at 1 µM;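 note: mean SPHK1 inhibition value reported from the GSK PKIS kinase panel screen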
# [2] = target: T1, Sphingosine kinase 2 (Homo sapiens) (UniProt Q9NRA0); details: at 0.1 µM
# T1 sequence (whole entry): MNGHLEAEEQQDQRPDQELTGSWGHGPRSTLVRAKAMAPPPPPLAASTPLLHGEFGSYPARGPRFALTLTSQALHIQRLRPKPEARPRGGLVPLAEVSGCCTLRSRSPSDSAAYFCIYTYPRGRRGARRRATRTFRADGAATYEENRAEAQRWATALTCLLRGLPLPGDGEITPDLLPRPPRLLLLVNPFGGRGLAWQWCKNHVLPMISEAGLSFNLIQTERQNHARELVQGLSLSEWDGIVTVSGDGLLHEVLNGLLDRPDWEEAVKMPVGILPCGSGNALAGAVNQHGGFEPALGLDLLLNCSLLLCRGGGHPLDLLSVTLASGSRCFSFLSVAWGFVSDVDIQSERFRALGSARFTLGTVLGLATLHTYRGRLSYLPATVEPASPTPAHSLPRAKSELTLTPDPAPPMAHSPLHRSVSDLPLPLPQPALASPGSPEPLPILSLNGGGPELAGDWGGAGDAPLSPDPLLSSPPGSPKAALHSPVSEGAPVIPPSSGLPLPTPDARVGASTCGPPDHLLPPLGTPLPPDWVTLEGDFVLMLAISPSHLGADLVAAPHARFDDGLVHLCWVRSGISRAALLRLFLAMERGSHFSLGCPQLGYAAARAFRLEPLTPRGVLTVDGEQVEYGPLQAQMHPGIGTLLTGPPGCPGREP
# [3] = target: T1, Sphingosine kinase 2 (Homo sapiens); details: at 1 µM
# [4] = target: Casein kinase II subunit alpha (Homo sapiens) (UniProt P68400); details: at 0.1 µM
# [5] = target: Casein kinase II subunit alpha (Homo sapiens) (UniProt P68400); details: at 1 µM
# [6] = target: T2, Inhibitor of nuclear factor kappa-B kinase subunit alpha (Homo sapiens) (UniProt O15111); details: at 0.1 µM
# T2 sequence (whole entry): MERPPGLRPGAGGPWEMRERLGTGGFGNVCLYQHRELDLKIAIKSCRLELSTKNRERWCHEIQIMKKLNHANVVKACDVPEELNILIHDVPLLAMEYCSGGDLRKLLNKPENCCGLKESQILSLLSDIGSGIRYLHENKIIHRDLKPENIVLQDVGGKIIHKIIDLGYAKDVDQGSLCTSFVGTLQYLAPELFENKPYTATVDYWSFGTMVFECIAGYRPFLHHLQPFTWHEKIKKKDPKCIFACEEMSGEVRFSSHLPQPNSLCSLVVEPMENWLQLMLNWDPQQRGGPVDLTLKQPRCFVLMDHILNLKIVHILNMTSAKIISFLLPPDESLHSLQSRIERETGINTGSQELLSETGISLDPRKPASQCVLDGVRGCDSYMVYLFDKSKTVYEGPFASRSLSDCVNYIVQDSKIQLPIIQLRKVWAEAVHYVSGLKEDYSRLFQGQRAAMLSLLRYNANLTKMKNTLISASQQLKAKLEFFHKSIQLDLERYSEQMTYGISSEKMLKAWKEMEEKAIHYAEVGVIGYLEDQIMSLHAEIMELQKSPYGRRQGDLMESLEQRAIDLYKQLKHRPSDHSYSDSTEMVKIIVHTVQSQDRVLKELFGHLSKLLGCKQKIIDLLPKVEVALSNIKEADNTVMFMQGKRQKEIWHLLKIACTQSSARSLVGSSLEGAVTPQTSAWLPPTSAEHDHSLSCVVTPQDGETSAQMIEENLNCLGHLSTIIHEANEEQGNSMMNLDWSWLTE
# [7] = target: T2, Inhibitor of nuclear factor kappa-B kinase subunit alpha (Homo sapiens); details: at 1 µM
# [8] = target: T3, Inhibitor of nuclear factor kappa-B kinase subunit beta (Homo sapiens) (UniProt O14920); details: at 0.1 µM
# T3 sequence (whole entry): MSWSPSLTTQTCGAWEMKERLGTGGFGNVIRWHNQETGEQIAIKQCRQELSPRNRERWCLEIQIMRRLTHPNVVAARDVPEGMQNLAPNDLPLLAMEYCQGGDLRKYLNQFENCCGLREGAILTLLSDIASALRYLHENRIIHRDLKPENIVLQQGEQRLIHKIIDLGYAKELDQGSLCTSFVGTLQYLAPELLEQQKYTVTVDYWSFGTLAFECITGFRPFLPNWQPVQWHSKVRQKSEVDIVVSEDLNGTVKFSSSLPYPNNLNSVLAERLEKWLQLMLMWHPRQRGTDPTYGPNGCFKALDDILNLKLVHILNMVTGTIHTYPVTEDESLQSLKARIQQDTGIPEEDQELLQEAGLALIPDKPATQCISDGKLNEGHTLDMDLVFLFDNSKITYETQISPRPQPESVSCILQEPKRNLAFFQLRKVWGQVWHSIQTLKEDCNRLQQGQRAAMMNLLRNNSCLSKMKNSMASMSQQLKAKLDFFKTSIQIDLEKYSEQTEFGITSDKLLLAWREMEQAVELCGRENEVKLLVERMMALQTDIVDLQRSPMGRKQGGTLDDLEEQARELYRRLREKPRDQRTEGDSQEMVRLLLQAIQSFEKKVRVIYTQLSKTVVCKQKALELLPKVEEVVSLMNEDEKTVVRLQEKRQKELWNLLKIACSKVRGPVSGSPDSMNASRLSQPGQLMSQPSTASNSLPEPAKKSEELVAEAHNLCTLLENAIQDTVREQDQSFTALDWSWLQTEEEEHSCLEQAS
# [9] = target: T3, Inhibitor of nuclear factor kappa-B kinase subunit beta (Homo sapiens); details: at 1 µM
# [10] = target: T4, Inhibitor of nuclear factor kappa-B kinase subunit epsilon (Homo sapiens) (UniProt Q14164); details: at 0.1 µM
# T4 sequence (whole entry): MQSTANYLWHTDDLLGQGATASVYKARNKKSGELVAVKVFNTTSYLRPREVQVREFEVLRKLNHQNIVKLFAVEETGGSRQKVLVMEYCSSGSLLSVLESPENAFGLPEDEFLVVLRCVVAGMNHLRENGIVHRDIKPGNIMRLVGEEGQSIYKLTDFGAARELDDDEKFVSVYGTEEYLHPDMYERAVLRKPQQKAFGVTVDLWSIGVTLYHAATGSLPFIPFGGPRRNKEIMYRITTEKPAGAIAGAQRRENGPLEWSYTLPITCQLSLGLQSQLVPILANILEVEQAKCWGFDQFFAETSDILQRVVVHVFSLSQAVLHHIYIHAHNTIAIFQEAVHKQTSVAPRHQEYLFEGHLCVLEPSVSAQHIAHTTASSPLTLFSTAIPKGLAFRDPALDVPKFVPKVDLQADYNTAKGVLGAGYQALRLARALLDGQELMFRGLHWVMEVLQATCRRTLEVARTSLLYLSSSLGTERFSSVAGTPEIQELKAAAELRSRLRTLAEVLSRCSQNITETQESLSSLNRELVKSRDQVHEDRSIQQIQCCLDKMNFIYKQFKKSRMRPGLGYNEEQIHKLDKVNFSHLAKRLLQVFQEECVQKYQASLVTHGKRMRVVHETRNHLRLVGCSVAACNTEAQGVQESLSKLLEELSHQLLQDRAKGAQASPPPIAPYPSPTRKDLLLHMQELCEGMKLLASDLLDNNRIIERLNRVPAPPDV
# [11] = target: T4, Inhibitor of nuclear factor kappa-B kinase subunit epsilon (Homo sapiens); details: at 1 µM
# [12] = target: T5, Serine/threonine-protein kinase Nek1 (Homo sapiens) (UniProt Q96PY6); details: at 0.1 µM
# T5 sequence (whole entry): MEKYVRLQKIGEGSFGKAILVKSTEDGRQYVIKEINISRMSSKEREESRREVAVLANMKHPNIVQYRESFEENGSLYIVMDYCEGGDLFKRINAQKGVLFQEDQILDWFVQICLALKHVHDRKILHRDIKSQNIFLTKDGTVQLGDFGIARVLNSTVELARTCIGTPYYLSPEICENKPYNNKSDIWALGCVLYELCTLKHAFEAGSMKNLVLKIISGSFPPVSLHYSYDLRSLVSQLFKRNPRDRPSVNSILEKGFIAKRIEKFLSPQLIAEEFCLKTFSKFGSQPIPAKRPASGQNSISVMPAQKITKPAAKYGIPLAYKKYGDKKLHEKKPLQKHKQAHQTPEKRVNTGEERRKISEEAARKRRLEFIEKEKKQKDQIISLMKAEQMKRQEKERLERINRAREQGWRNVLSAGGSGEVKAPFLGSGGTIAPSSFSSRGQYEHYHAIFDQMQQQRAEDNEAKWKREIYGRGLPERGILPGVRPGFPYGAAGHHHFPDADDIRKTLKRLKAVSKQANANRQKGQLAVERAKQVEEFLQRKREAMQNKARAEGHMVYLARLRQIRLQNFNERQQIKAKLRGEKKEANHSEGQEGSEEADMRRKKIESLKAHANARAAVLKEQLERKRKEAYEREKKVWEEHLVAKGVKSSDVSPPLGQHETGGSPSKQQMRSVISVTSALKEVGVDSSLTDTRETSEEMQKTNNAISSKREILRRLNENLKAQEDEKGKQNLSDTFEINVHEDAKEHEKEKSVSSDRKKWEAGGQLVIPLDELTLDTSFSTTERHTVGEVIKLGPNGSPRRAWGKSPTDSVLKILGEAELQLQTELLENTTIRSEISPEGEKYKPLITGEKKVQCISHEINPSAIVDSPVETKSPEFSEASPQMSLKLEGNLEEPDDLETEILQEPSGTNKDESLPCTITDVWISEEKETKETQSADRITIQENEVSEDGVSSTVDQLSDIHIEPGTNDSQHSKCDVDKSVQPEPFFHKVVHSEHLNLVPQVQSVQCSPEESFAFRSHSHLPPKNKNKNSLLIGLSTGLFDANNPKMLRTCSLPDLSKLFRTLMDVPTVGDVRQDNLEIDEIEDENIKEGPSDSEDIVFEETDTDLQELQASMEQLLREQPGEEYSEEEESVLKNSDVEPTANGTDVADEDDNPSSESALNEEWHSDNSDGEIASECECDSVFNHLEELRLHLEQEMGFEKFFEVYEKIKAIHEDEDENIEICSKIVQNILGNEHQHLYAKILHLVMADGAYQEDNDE
# [13] = target: T5, Serine/threonine-protein kinase Nek1 (Homo sapiens); details: at 1 µM
# [14] = target: T6, Serine/threonine-protein kinase Nek2 (Homo sapiens) (UniProt P51955); details: at 0.1 µM
# T6 sequence (whole entry): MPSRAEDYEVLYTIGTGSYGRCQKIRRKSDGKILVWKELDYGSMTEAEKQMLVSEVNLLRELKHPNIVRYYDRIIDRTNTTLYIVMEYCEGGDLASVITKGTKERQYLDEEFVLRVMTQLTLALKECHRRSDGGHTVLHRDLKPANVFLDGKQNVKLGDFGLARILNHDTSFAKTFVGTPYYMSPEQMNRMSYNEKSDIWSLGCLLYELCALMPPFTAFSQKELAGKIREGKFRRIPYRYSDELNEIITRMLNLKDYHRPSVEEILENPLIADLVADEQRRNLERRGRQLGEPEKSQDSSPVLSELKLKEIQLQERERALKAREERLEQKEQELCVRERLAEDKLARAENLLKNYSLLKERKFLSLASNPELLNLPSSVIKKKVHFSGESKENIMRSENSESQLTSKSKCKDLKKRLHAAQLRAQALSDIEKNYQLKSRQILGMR
# [15] = target: T6, Serine/threonine-protein kinase Nek2 (Homo sapiens); details: at 1 µM
# [16] = target: Serine/threonine-protein kinase Nek6 (Homo sapiens) (UniProt Q9HC98); details: at 0.1 µM
# [17] = target: Serine/threonine-protein kinase Nek6 (Homo sapiens) (UniProt Q9HC98); details: at 1 µM
# [18] = target: Serine/threonine-protein kinase Nek7 (Homo sapiens) (UniProt Q8TDX7); details: at 0.1 µM
# [19] = target: Serine/threonine-protein kinase Nek7 (Homo sapiens) (UniProt Q8TDX7); details: at 1 µM
# [20] = target: T7, Serine/threonine-protein kinase Nek9 (Homo sapiens) (UniProt Q8TD19); details: at 0.1 µM;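 note: reported value is the mean percent inhibition of NEK9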
# T7 sequence (whole entry): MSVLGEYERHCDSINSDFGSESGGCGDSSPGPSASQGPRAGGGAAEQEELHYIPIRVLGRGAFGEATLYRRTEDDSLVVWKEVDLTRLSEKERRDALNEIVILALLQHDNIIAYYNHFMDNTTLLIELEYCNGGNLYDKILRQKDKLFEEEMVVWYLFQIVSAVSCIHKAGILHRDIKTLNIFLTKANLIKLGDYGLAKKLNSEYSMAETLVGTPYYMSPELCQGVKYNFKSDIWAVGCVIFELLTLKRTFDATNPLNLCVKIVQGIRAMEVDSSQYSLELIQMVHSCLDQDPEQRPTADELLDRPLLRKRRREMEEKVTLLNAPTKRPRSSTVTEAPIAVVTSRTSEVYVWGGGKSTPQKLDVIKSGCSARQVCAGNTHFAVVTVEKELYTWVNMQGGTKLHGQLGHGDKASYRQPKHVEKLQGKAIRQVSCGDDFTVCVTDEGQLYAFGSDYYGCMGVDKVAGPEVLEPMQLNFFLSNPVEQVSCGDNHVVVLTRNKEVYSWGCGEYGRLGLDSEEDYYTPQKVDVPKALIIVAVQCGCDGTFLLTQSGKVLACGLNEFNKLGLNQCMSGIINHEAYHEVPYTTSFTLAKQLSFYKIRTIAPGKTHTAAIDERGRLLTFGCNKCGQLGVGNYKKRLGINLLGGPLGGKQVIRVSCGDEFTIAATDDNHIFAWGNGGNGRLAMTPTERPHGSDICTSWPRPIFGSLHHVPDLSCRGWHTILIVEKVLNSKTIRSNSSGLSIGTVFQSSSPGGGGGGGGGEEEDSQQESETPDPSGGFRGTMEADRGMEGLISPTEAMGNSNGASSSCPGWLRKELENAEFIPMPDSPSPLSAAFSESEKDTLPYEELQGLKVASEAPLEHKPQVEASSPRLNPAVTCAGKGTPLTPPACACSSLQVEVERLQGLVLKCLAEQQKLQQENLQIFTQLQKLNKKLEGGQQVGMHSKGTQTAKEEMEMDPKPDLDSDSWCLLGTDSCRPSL
# Casein kinase II subunit alpha (Homo sapiens), sequence (P68400 whole entry, looked up): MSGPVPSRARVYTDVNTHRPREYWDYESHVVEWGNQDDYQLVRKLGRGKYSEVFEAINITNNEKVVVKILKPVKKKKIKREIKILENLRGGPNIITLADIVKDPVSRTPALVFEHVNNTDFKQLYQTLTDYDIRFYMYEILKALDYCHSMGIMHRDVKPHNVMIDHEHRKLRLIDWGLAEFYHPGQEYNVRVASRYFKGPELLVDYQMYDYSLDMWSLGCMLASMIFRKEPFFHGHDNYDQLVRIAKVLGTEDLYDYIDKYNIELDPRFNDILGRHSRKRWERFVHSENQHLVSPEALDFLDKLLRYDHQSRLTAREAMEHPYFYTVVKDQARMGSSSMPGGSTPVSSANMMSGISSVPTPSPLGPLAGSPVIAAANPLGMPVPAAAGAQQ
# Serine/threonine-protein kinase Nek6 (Homo sapiens), sequence (Q9HC98 whole entry): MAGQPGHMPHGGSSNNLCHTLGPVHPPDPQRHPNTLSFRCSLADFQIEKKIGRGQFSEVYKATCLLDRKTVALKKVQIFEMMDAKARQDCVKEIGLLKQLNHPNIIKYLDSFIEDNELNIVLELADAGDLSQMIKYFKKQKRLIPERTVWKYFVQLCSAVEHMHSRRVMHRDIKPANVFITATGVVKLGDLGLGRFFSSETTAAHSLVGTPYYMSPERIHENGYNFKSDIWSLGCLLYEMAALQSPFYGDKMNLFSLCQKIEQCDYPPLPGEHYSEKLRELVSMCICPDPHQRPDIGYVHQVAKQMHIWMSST
# Serine/threonine-protein kinase Nek7 (Homo sapiens), sequence (Q8TDX7 whole entry, looked up): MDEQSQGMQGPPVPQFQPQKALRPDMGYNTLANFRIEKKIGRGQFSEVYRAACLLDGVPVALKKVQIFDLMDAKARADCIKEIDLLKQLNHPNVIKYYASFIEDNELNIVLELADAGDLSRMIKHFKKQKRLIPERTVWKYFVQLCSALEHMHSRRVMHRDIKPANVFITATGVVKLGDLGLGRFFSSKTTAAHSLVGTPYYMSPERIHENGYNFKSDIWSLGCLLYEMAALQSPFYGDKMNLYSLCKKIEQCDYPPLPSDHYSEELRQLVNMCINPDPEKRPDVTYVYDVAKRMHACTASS
# Sphingosine kinase 1 (Homo sapiens), sequence (Q9NYA1 whole entry): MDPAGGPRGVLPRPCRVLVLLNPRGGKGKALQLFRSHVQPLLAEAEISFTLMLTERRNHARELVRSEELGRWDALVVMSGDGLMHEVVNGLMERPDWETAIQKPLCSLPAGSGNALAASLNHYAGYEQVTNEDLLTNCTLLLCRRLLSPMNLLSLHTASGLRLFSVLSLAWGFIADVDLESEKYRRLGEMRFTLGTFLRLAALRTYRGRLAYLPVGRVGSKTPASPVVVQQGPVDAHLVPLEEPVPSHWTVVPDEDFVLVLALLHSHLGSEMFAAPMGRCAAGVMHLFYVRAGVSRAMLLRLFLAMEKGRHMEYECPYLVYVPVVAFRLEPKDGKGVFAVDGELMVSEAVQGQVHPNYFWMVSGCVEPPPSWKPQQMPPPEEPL
SMILES,inhibition [1],inhibition [2],inhibition [3],inhibition [4],inhibition [5],inhibition [6],inhibition [7],inhibition [8],inhibition [9],inhibition [10],inhibition [11],inhibition [12],inhibition [13],inhibition [14],inhibition [15],inhibition [16],inhibition [17],inhibition [18],inhibition [19],inhibition [20]
Nc1nccc(-c2c(-c3ccc(F)cc3)ncn2CCCN2CCOCC2)n1,-6.06%,-0.3%,0.84%,2.78%,4.35%,3.83%,5.27%,6.3%,5.49%,4.76%,5.9%,2.11%,3.63%,4.66%,5.54%,3.27%,0.28%,5.79%,4.4%,9.19%
FC(F)(F)c1ccc(-c2nn3ncccc3c2-c2ccnc(Nc3ccc4c(c3)OCCO4)n2)cc1,0.29%,3.37%,4.75%,8.02%,19.8%,1.17%,0.75%,0.04%,2.22%,1.97%,-1.52%,4.77%,2.05%,1.11%,1.32%,-1.63%,1.37%,-5.04%,-5.62%,-5.79%
